Shown are actives, neighbours in structure and some others; about 28% of the full set was active somewhere.
PLK1 kinase inh = inhibitors of human PLK1 kinase | P53350 | recombinant PLK1 kinase, TR-FRET peptide phosphorylation | inhibition, % at 10 µM | actives 0.53% (n = 97,000) | AID 619;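 active means inhibition of 50% or more in the single-concentration screen; inactive means inhibition below 50%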
CYP2C9 inhib = inhibitors of human CYP2C9 | P11712 | CYP2C9 Supersomes, luciferin-H conversion, luminescence | inhibition, % at 5 µM | actives 20% (n = 96,000);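 active means blocking of liver enzyme CYP2C9 beyond about 50% at 5 µM, limit read from the data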
CYP2C9 activ = increases human cytochrome P450 2C9 activity; recombinant CYP2C9, luciferin-H conversion, luminescence; active compounds read high; factor 1 = untreated enzyme, 0 = blocked; actives 1.4% (n = 96,000); activation factor at 5 µM; P11712;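 active means activation factor of 2 or more for CYP2C9 at a 5 µM dose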
CYP2C19 activ = increases human CYP2C19 enzyme activity | recombinant CYP2C19, luciferin-H EGE luminescence; active compounds read high; 0 = fully inhibited enzyme, 1 = untreated enzyme | activation factor at 5 µM | 96,000 tested, under 10 active | AID 1025;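 active means activation factor of at least 2 at 5 µM in the primary screen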
Target sequence (P33261 whole entry, looked up): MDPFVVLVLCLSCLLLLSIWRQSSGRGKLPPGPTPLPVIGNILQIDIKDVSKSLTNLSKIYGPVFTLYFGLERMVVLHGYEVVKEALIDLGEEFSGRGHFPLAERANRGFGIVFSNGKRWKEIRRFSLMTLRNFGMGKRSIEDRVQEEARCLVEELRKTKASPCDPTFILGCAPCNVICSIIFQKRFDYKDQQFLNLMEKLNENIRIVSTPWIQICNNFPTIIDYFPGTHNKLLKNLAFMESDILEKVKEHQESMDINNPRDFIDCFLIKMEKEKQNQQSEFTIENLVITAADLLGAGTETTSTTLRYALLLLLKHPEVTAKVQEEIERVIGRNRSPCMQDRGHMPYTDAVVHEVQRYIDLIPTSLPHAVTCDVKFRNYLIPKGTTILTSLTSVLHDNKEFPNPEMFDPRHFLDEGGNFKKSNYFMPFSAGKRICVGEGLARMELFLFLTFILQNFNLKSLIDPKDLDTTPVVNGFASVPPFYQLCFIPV
CYP2C19 inhib = blocks human cytochrome P450 2C19; inhibition, % at 5 µM; CYP2C19 Supersomes, luciferin-H EGE luminescence, 30 min; actives 21% (n = 96,000); AID 778;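 active means CYP2C19 inhibition above a set limit at 5 µM in the primary screen, cut at about 50% in these data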
PLK1 PBD inh = inhibitors of human Plk1 polo box domain binding. P53350. Plk1 PBD phosphopeptide binding, fluorescence polarization. inhibition, %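 (tested at about 20 µM)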. actives 0.13% (n = 97,000). AID 693; in the data active means inhibition above about 34%, passing the limit was not always enough
Large screens that a line does not name were inactive.

COc1ccc(/C=N/n2cncn2)cc1CSc1ccccn1	CYP2C19 inhib 83.0
Cc1ccc(NC(=O)N2CCC(C(=O)NCc3ccccc3)CC2)cc1	none (no result: CYP2C9 inhib, CYP2C9 activ, CYP2C19 activ, CYP2C19 inhib)
C/C=C/Cn1c(Br)nc2c1c(=O)n(C)c(=O)n2C	none
CC(=O)N(C)C1(c2nnnn2CCOC(=O)Nc2cccc3ccccc23)CCCC1	none
C/C(=N\S(=O)(=O)c1ccc(C)cc1)N1CCN(S(=O)(=O)c2ccccc2)C1	none
CCOC(=O)C1CCN(C(=O)c2c(-c3c(F)cccc3Cl)noc2C)CC1	none
COc1ccc(S(=O)(=O)NCCSCc2ccco2)cc1C	none (no result: CYP2C9 inhib, CYP2C9 activ, CYP2C19 activ, CYP2C19 inhib)
Cc1cccc(Nc2nc(N)nc(CN3CCN(c4ccc(F)cc4)CC3)n2)c1	CYP2C9 inhib 58.9, CYP2C19 inhib 55.4
COc1ccc(C2SCC(=O)N2c2c(C)n(C)n(-c3ccccc3)c2=O)cc1 (stereo not given)	none
Cc1nnc(-c2ccccc2)c[n+]1[O-]	none
Cc1c(C(=O)OCc2ccccc2)[nH]c2c1C(=O)CC(c1ccco1)C2 (stereo not given)	CYP2C9 inhib 88.7 (no result: PLK1 kinase inh, PLK1 PBD inh)
CCCOC(=O)c1ccc(-n2nnnc2SCC(=O)N2CCCCC2)cc1	none
CCCCCCC1C(C#N)=C(N)OC2=C1C(=O)CC(C)(C)C2 (stereo not given)	none (no result: CYP2C9 inhib, CYP2C9 activ, CYP2C19 activ, CYP2C19 inhib)
C=CCn1c(CCC(=O)Nc2ccc(C)c(Cl)c2)nnc1SCC(=O)Nc1ccccc1C	CYP2C9 inhib 64.0
c1cc2nncn2nc1N1CCCC1	CYP2C19 inhib 52.8
CC(=O)Nc1nonc1NC(=O)CSc1ncn[nH]1	none
CCS(=O)(=O)c1ccc2oc(Nc3ccccc3C)nc2c1	CYP2C9 inhib 54, CYP2C19 inhib 59
CC1CCN(C(=O)Cn2c(SCC(=O)Nc3nccs3)nc3ccccc32)CC1	PLK1 kinase inh 61.0, CYP2C9 inhib 78.7, CYP2C19 inhib 80.7
COc1ccc(C2(C)NC(=O)N(Cc3cc(Cl)cc4c3OCOC4)C2=O)cc1OC (stereo not given)	CYP2C9 activ 2.8, CYP2C19 inhib 64.9
Cc1nc2ncnn2c(C)c1CCC(=O)NCCCN1CCN(c2cccc(Cl)c2)CC1	none
Cc1cc(C)c(C)c(S(=O)(=O)Nc2ccc(OCC(=O)O)cc2)c1C	CYP2C9 inhib 76.2
COc1ccc2[nH]c3c(=O)n(CCCCC(=O)N4CCCC4)c(=S)[nH]c3c2c1	CYP2C9 inhib 60
COc1ccccc1OCC(=O)Nc1cccc(C(=O)N2CCOCC2)c1	none
CCOC(=O)Cc1csc(NC(=O)c2ccoc2C)n1	CYP2C9 inhib 73.6, CYP2C19 inhib 93.4
CCOC(=O)c1ccccc1-c1csc(NS(=O)(=O)c2ccc(Cl)cc2)n1	CYP2C9 inhib 98.9
COC(=O)c1ccccc1NC(=O)c1cccc(NC(=O)CSCc2ccccc2)c1C	none
CCN1CCN(CCNC(=O)C2CCN(Cc3nc(-c4ccc(Cl)cc4)oc3C)CC2)CC1	PLK1 kinase inh 65
CCC1S/C(=C(\C#N)C(=O)NCc2ccco2)N(c2ccc(F)cc2)C1=O (stereo not given)	none
CC(C)OC(=O)CSc1nnc(-c2ccncc2)n1N	CYP2C9 inhib 56, CYP2C19 inhib 86
O=C(OCc1nnc(-c2ccc(Cl)cc2)o1)c1ccncc1	CYP2C9 inhib 67.2, CYP2C19 inhib 65.3
CC(C)(C)c1nc2c(C#N)c(-c3ccc(Cl)cc3)ccn2n1	CYP2C9 inhib 84.5, CYP2C19 inhib 67.1
S=c1[nH]nc(CSc2nc3ccccc3s2)n1Cc1ccccc1	none
O=C(COC(=O)Cc1cn2ccsc2n1)NC12CC3CC(CC(C3)C1)C2	CYP2C19 inhib 59
C=CCn1c(=O)c2ccccc2n2c(SCc3nnc(-c4ccccc4Br)o3)nnc12	CYP2C9 inhib 64, CYP2C19 inhib 66 (no result: PLK1 kinase inh, PLK1 PBD inh)
C#CCn1c(=NC(=O)CN2C(=O)CCC2=O)sc2cccc(C)c21	PLK1 kinase inh 62.4
CCSCCOC(=O)C1=C(C)N(C)C(=O)NC1c1cc(OC)ccc1OC (stereo not given)	CYP2C9 inhib 79, CYP2C19 inhib 93 (no result: PLK1 kinase inh, PLK1 PBD inh)
COc1ccc(N(CC(O)CN2CCCCC2)S(=O)(=O)c2ccc(C)cc2)cc1 (stereo not given)	none
O=C(CN(C(=O)CSc1nc2ccccc2o1)c1cccc(F)c1)NC1CCCCC1	CYP2C9 inhib 63, CYP2C19 inhib 74
CCn1c(=O)cc(SCC(=O)Nc2ccc(OC)c(OC)c2)c2ccccc21	CYP2C9 activ 2, CYP2C19 inhib 60.2
S=c1[nH]nc(C2CC2)n1Cc1ccco1	none
Cc1ccc(NC(=O)C(C)c2ccc(-c3ccccc3)c(F)c2)c(C)c1 (stereo not given)	none
CCOC(=O)c1cnc(SCCc2ccccc2)nc1N	none
CC(=O)Nc1ccc(-n2nnnc2SCC(=O)N2CCN(C(=O)c3ccco3)CC2)cc1	none
CCCN1C(=O)c2cc(C(=O)NCCc3cccc(C)c3)ccc2C1O (stereo not given)	none
CC(=O)C1=C(C)NC(SCC(N)=O)=C(C#N)C1C (stereo not given)	none
O=C(Oc1ccc2c(=O)c(Cl)coc2c1)c1ccncc1	CYP2C9 inhib 77, CYP2C19 inhib 75
CCOC(=O)C(CC)(CC)/C(C)=N/NC(=O)CC#N	CYP2C19 inhib 72
COc1cc(NC(=O)CCN2CCN(c3ccccc3F)CC2)cc(OC)c1	CYP2C9 inhib 63 (no result: PLK1 kinase inh, PLK1 PBD inh)
COCCCn1c(SCC(=O)Nc2cccc(C(=O)OC)c2)nnc1-c1ccncc1	CYP2C9 inhib 79, CYP2C19 inhib 81
CCc1c(O)nc(SCC(=O)NC(C)(C)C)n(-c2ccccc2)c1=O	none
COC(=O)c1cccc(NC(=O)CSc2ncn[nH]2)c1	CYP2C19 inhib 57
O=C(NCc1ccc2c(c1)OCO2)C1CC(=O)N(CCc2ccccc2)C1 (stereo not given)	CYP2C9 inhib 77
CCOc1cc(C2C(C(=O)OC)=C(C)N=C3SC(C)C(=O)N32)ccc1OC(C)=O (stereo not given)	CYP2C9 inhib 59.2, CYP2C19 inhib 63.8
O=C(c1c(F)cccc1F)N(Cc1ccccn1)C1CCCC1	none
CSC1=C(C#N)C(c2cccs2)CC(=O)N1C (stereo not given)	none
O=C(NC1CC1)c1ccc2c(c1)ncn2C1CCCC1	none
CN1/C(=C/C=N/n2cnnc2)C(C)(C)c2ccccc21	CYP2C19 inhib 92
CN(C)CCNCc1ccccc1OC1CCCC1	none
O=S(=O)(CCc1nc2ccccc2o1)c1ccc2ccccc2c1	CYP2C9 activ 2.7
COCCCn1c(SCC(=O)N2CCCC(C)C2)nnc1-c1ccco1 (stereo not given)	none (no result: PLK1 kinase inh, PLK1 PBD inh)
CCC1S/C(=C(\C#N)C(=O)NCc2ccco2)N(c2ccc(Br)cc2)C1=O (stereo not given)	CYP2C9 inhib 51.3
Cc1ccc(C(C(=O)NC2CCCC2)N(C(=O)Cc2cccs2)c2ccc3c(c2)OCCO3)cc1 (stereo not given)	none
CCC(C(=O)Nc1ccccc1OC)n1c(C(=O)OC)cc2ccsc21 (stereo not given)	CYP2C9 inhib 95.6, CYP2C19 inhib 98.3
NS(=O)(=O)c1ccc(N2N=C(c3ccc(Br)cc3)CC2c2ccc(F)cc2)cc1 (stereo not given)	none
CCCCC(c1nnnn1CC1CCCO1)N1CCN(c2nc3ccccc3s2)CC1 (stereo not given)	CYP2C9 inhib 76, CYP2C19 inhib 70
N=c1c2c3c(sc2nc2n1CCCCC2)CCCCC3	none (no result: PLK1 kinase inh, PLK1 PBD inh)

Screens from PubChem BioAssay.
